Measured values: the supplement of paper PMC10849652
Targets with a hit are over-represented here; the source holds about 8,800 in all. About 0.5% of all pairs of compound and target were hits.

Legend:
Assay in all cases: log2 fold change, soluble protein after heating vs DMSO (PISA); higher = thermal stabilisation; K562 lysate, 10 uM; active = over 0.2 and 3.5 SD of the protein, either way, in both replicates (recomputed)
erlotinib = compound: C#Cc1cccc(Nc2ncnc3cc(OCCOC)c(OCCOC)cc23)c1 [erlotinib]
In short: (§1)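 Following dounce homogenisation of K562 pellets in PBS pH 7.4 with 1 mM MgCl2, crude extract at 1 mg/mL protein was incubated for 30 min with 10 μM compound. Aliquots were then heated for 3 min over 48°C-58°C and pooled, NP-40 was added to 0.5% at 4°C, and soluble protein was recovered as the supernatant at 21,000xg for 90 min. Channel-sum-equalised TMTpro 16plex LC-MS/MS quantified this protein. Each value, from duplicates, is a log-two fold change in thermal stability relative to solvent controls.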

[1] = compound: C/C(=N\NC(=O)C1=CC(=CC=C1)S(=O)(=O)N2CCOCC2)/C3=C(C=CC(=C3)Cl)O
In short: as §1

[2] = compound: C1=CC(=CC=C1C2=NC3=C(N2)C=C(C=C3)C(=O)N)OC4=CC=C(C=C4)Cl
In short: as §1

[3] = compound: C1=CC2=C(C=CC(=C2)/C=C\3/C(=O)NC(=NCC4=CC=CS4)S3)N=C1
In short: as §1

[4] = compound: C1=CC2=NC=CN=C2C=C1/C=C/3\C(=O)NC(=O)S3
In short: as §1

[5] = compound: C1=CC=C(C=C1)C2=NC(=C(N2)C3=CC=NC=C3)C4=CC(=C(C=C4)Cl)O
In short: as §1

[6] = compound: C1=CC=C2C(=C1)C3=NNC4=CC=CC(=C43)C2=O
In short: as §1

[7] = compound: C1CCN(C1)C(=O)NC2=CC=CC(=C2)NC3=NC=C(C(=N3)NCCC4=CN=CN4)Br
In short: as §1

[8] = compound: C1CN(CCC1(CC2=CC=C(C=C2)Cl)N)C3=NC=NC4=C3C=CN4
In short: as §1

IRAK-1-4 Inhibitor I = compound: C1COCCN1CCN2C3=CC=CC=C3N=C2NC(=O)C4=CC(=CC=C4)[N+](=O)[O-] [IRAK-1-4 Inhibitor I]
In short: as §1

Measured: log2 fold change

NUB1 (UniProt Q9Y5A7)
UniProt Q9Y5A7, sequence (Q9Y5A7 whole entry, looked up): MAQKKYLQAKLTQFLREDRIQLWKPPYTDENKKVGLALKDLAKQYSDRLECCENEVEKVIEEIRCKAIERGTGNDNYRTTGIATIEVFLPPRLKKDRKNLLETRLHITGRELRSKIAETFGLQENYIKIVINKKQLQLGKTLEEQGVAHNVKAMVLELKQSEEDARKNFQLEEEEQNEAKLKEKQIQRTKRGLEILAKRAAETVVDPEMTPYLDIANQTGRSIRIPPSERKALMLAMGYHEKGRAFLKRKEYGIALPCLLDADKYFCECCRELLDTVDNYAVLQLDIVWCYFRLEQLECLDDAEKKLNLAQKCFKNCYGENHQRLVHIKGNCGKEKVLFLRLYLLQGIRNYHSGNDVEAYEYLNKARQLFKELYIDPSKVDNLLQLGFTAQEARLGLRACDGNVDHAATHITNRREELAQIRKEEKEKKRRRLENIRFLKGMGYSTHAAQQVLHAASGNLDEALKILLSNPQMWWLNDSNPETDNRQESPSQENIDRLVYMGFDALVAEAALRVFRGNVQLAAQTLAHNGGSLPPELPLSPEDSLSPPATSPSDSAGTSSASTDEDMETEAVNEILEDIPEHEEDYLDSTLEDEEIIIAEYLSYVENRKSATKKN
inactive: erlotinib 0.049 | [1] 0.055 | [2] -0.003 | [3] -0.015 | [4] 0.002 | [5] 0.054 | [6] 0.023 | [7] -0.022 | [8] -0.023 | IRAK-1-4 Inhibitor I -0.02

ORC2 (UniProt Q13416)
inactive: erlotinib -0.004 | [1] -0.006 | [2] -0.006 | [3] 0.009 | [4] 0.015 | [5] 0.006 | [6] -0.022 | [7] 0 | [8] -0.024 | IRAK-1-4 Inhibitor I -0.034

NELFCD (UniProt Q8IXH7)
inactive: erlotinib 0.034 | [1] 0.015 | [2] 0.007 | [3] 0.031 | [4] -0.019 | [5] -0.019 | [6] -0.044 | [7] -0.004 | [8] 0.023 | IRAK-1-4 Inhibitor I -0.036

MRPS12 (UniProt O15235)
inactive: erlotinib -0.015 | [1] -0.058 | [2] 0 | [3] -0.044 | [4] -0.016 | [5] 0.019 | [6] -0.251 | [7] -0.004 | [8] -0.127 | IRAK-1-4 Inhibitor I 0.043

NUDT4 isoform 2 (UniProt Q9NZJ9)
UniProt Q9NZJ9, sequence (Q9NZJ9 whole entry, looked up): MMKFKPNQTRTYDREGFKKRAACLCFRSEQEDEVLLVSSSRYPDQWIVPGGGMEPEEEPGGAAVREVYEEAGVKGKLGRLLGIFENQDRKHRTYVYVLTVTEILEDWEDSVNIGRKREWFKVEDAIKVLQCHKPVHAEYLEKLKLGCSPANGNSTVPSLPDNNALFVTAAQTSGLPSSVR
inactive: erlotinib 0.023 | [1] 0.015 | [2] 0.05 | [3] -0.048 | [4] 0.015 | [5] -0.007 | [6] -0.005 | [7] -0.069 | [8] 0.032 | IRAK-1-4 Inhibitor I -0.006

NFIC (UniProt P08651)
UniProt P08651, sequence (P08651 whole entry, looked up): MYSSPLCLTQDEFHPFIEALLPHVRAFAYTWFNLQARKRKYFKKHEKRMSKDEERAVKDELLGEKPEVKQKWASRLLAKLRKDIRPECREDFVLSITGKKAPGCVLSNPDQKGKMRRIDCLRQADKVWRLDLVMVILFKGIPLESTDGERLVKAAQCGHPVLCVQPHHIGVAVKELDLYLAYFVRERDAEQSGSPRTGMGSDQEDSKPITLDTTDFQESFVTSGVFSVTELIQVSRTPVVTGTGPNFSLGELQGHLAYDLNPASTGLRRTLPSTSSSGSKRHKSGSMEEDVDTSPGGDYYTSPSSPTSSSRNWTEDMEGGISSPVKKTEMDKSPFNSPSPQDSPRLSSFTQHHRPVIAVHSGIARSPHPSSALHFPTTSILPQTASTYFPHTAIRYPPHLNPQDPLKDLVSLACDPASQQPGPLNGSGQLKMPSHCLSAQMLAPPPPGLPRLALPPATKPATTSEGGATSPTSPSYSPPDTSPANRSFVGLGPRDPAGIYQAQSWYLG
inactive: erlotinib 0.014 | [1] 0.063 | [2] -0.044 | [3] 0.025 | [4] 0.001 | [5] -0.084 | [6] -0.082 | [7] -0.016 | [8] -0.032 | IRAK-1-4 Inhibitor I 0.052

MYD88 isoform 6 (UniProt Q99836)
UniProt Q99836, sequence (Q99836 whole entry, looked up): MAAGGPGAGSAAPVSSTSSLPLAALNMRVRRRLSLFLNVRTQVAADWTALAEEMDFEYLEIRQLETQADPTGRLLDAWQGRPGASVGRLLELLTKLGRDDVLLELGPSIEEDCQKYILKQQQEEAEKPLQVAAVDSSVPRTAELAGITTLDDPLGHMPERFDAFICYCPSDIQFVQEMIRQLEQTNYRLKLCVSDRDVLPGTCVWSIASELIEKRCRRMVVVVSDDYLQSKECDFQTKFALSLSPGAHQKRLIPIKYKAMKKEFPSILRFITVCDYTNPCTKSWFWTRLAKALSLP
inactive: erlotinib -0.066 | [1] 0.007 | [2] -0.011 | [3] -0.019 | [4] -0.019 | [5] -0.015 | [6] -0.025 | [7] 0.032 | [8] -0.067 | IRAK-1-4 Inhibitor I 0.004

NUSAP1 (UniProt Q9BXS6)
inactive: erlotinib -0.011 | [1] -0.466 | [2] 0.025 | [3] -0.008 | [4] -0.033 | [5] 0.008 | [6] 0.035 | [7] 0.012 | [8] 0.001 | IRAK-1-4 Inhibitor I -0.005

OTC (UniProt P00480)
inactive: erlotinib 0.09 | [1] 0.138 | [2] -0.096 | [3] -0.121 | [4] -0.049 | [5] -0.074 | [6] -0.069 | [7] -0.074 | [8] -0.095 | IRAK-1-4 Inhibitor I 0.125

NCAPG2 (UniProt Q86XI2)
inactive: erlotinib 0.023 | [1] -0.026 | [2] -0.019 | [3] 0.001 | [4] 0.006 | [5] -0.004 | [6] -0.026 | [7] 0.023 | [8] -0.016 | IRAK-1-4 Inhibitor I 0.004

MTHFD1, A0A384N5Y3
inactive: erlotinib 0.024 | [1] 0.041 | [2] -0.004 | [3] 0.04 | [4] 0.029 | [5] 0.02 | [6] -0.039 | [7] 0.021 | [8] 0.015 | IRAK-1-4 Inhibitor I 0.002

NFATC1 (UniProt O95644)
inactive: erlotinib -0.002 | [1] -0.431 | [2] 0.045 | [3] -0.04 | [4] -0.02 | [5] 0.065 | [6] 0.009 | [7] 0.044 | [8] 0.092 | IRAK-1-4 Inhibitor I 0.077

MRPS31 (UniProt Q92665)
inactive: erlotinib -0.015 | [1] -0.042 | [2] 0.056 | [3] 0.042 | [4] -0.021 | [5] -0.028 | [6] -0.048 | [7] -0.022 | [8] 0.02 | IRAK-1-4 Inhibitor I 0.005

NNT (UniProt Q13423)
inactive: erlotinib -0.027 | [1] 0.013 | [2] -0.014 | [3] -0.012 | [4] -0.006 | [5] -0.008 | [6] -0.033 | [7] 0 | [8] 0.031 | IRAK-1-4 Inhibitor I -0.026

NCAPH (UniProt Q15003)
inactive: erlotinib 0.036 | [1] -0.008 | [2] -0.006 | [3] -0.007 | [4] -0.002 | [5] -0.012 | [6] -0.063 | [7] -0.008 | [8] -0.018 | IRAK-1-4 Inhibitor I 0

OSBP2 (UniProt Q969R2)
inactive: erlotinib -0.019 | [1] -0.254 | [2] 0.08 | [3] 0.032 | [4] -0.039 | [5] -0.077 | [6] -0.075 | [7] 0.037 | [8] -0.01 | IRAK-1-4 Inhibitor I -0.061

NSA2 (UniProt O95478)
inactive: erlotinib -0.015 | [1] -0.15 | [2] 0.009 | [3] -0.102 | [4] -0.05 | [5] -0.002 | [6] -0.016 | [7] 0.157 | [8] 0.109 | IRAK-1-4 Inhibitor I -0.006

MYO1D (UniProt O94832)
UniProt O94832, sequence (O94832 whole entry, looked up): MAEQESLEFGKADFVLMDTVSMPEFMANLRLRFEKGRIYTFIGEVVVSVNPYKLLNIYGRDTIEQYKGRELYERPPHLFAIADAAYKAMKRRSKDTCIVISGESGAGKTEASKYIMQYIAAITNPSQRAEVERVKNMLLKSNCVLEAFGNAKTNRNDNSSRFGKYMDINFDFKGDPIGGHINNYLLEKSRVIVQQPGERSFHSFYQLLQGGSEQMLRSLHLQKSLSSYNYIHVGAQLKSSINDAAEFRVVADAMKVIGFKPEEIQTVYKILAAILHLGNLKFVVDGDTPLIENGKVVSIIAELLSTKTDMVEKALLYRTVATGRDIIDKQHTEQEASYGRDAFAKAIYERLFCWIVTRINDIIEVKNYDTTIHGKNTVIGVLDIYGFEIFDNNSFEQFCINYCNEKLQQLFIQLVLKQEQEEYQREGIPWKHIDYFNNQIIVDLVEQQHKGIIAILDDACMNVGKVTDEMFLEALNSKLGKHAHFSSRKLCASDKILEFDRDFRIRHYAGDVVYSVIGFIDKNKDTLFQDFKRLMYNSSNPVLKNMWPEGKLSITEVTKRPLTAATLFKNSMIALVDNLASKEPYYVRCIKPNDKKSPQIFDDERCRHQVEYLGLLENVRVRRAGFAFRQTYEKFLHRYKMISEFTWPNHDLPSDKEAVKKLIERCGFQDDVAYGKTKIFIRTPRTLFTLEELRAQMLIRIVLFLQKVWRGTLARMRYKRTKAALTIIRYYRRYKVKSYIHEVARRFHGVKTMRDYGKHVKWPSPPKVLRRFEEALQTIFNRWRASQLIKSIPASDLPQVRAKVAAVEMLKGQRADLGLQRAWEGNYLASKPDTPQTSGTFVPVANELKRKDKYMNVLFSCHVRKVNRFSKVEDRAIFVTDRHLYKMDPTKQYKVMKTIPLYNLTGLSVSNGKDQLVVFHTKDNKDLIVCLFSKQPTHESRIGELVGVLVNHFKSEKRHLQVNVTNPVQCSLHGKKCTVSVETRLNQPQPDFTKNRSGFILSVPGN
inactive: erlotinib 0.01 | [1] -0.064 | [2] -0.022 | [3] 0.004 | [4] 0.006 | [5] 0.01 | [6] -0.083 | [7] 0.015 | [8] 0.031 | IRAK-1-4 Inhibitor I -0.027

NCOR2 (UniProt C9J0Q5)
inactive: erlotinib 0.044 | [1] 0.033 | [2] 0.04 | [3] -0.082 | [4] -0.008 | [5] 0.054 | [6] -0.173 | [7] -0.002 | [8] 0.049 | IRAK-1-4 Inhibitor I 0.032

MTCH2 (UniProt Q9Y6C9)
UniProt Q9Y6C9, sequence (Q9Y6C9 whole entry, looked up): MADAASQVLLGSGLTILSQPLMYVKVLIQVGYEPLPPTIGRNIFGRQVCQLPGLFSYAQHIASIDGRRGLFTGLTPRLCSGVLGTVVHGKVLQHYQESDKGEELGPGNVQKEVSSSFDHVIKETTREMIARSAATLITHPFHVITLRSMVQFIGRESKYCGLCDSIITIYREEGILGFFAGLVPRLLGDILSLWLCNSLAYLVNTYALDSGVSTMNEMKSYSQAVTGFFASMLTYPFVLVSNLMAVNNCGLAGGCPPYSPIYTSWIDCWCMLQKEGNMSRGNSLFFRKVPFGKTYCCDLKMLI
inactive: erlotinib 0.004 | [1] 0.051 | [2] -0.081 | [3] -0.032 | [4] -0.06 | [5] -0.004 | [6] -0.031 | [7] -0.033 | [8] -0.011 | IRAK-1-4 Inhibitor I 0.027

NOB1 (UniProt Q9ULX3)
inactive: erlotinib 0.011 | [1] -0.028 | [2] 0.012 | [3] -0.016 | [4] -0.02 | [5] 0.023 | [6] -0.016 | [7] -0.016 | [8] -0.027 | IRAK-1-4 Inhibitor I 0.011

MSH6 (UniProt P52701)
inactive: erlotinib 0.011 | [1] 0.03 | [2] -0.023 | [3] 0.031 | [4] 0.041 | [5] 0.008 | [6] -0.025 | [7] 0 | [8] -0.014 | IRAK-1-4 Inhibitor I -0.008

MTOR (UniProt P42345)
inactive: erlotinib 0.02 | [1] 0.031 | [2] -0.058 | [3] -0.022 | [4] 0.038 | [5] 0.025 | [6] -0.018 | [7] -0.012 | [8] 0.003 | IRAK-1-4 Inhibitor I 0.006

NFATC2IP (UniProt Q8NCF5)
inactive: erlotinib 0.001 | [1] 0.026 | [2] -0.036 | [3] 0.006 | [4] 0.016 | [5] 0.031 | [6] -0.071 | [7] 0.013 | [8] -0.016 | IRAK-1-4 Inhibitor I -0.009

OCRL (UniProt Q01968)
inactive: erlotinib -0.057 | [1] -0.031 | [2] 0.04 | [3] 0.085 | [4] -0.012 | [5] 0.054 | [6] -0.1 | [7] 0.02 | [8] 0.055 | IRAK-1-4 Inhibitor I 0.068

NELFA (UniProt Q9H3P2)
UniProt Q9H3P2, sequence (Q9H3P2 whole entry, looked up): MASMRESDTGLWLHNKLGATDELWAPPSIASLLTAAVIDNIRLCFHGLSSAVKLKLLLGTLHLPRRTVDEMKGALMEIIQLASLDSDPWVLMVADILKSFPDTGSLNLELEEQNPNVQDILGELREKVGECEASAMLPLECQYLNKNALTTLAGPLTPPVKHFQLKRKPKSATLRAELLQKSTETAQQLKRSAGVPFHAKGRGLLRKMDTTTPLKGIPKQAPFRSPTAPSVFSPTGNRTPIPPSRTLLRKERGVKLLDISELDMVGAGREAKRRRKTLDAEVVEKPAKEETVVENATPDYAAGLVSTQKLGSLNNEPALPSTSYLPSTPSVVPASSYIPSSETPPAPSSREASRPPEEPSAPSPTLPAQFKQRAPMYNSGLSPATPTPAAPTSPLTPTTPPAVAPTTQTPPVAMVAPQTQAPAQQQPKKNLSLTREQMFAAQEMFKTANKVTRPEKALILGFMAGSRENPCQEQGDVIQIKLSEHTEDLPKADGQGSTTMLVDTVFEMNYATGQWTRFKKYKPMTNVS
inactive: erlotinib -0.04 | [1] -0.018 | [2] 0.002 | [3] 0.047 | [4] 0.007 | [5] 0.007 | [6] -0.009 | [7] 0.011 | [8] -0.001 | IRAK-1-4 Inhibitor I -0.017

NFAT5 isoform 5 (UniProt O94916)
UniProt O94916, sequence (O94916 whole entry, looked up): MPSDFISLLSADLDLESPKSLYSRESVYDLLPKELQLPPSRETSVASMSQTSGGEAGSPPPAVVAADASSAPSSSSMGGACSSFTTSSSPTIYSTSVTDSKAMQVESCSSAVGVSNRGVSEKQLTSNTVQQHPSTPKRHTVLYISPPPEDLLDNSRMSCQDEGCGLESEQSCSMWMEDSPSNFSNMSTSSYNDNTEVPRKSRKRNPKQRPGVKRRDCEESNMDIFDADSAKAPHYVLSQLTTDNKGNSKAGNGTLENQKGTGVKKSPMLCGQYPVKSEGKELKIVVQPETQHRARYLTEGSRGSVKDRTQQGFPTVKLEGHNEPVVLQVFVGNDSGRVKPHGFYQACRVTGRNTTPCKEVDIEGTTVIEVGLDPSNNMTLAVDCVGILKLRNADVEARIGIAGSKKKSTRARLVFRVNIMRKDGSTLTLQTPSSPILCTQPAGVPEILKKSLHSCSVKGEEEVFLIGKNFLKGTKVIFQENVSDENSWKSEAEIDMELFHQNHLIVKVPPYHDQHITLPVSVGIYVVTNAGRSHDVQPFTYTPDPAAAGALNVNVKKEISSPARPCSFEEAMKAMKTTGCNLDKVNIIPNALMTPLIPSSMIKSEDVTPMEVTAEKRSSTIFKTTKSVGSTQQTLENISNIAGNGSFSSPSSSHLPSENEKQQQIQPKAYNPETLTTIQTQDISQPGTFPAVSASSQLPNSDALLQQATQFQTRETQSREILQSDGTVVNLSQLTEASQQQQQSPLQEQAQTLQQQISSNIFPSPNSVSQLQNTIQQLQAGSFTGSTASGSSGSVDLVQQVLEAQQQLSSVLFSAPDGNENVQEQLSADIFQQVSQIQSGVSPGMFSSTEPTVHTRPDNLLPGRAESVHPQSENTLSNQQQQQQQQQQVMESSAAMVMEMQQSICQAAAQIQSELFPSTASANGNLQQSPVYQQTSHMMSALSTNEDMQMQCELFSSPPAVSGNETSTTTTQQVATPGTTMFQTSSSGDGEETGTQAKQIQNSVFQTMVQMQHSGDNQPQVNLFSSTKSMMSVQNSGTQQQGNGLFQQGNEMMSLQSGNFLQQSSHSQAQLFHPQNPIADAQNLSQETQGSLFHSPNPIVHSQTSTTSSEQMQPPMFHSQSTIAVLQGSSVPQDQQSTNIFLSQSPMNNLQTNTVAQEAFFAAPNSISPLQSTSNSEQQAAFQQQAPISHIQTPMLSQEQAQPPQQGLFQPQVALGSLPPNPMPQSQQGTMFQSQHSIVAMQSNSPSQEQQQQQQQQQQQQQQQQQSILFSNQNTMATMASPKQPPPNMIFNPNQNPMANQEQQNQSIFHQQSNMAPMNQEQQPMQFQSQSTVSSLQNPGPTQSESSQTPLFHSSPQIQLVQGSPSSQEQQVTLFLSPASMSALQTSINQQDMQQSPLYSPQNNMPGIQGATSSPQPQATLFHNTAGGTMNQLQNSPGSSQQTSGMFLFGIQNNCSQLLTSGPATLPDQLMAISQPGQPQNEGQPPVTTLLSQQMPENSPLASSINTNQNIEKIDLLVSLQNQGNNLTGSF
inactive: erlotinib -0.06 | [1] -0.012 | [2] 0.016 | [3] -0.036 | [4] 0.049 | [5] -0.008 | [6] -0.012 | [7] -0.006 | [8] 0.02 | IRAK-1-4 Inhibitor I 0.047

NCOR1 (UniProt O75376)
inactive: erlotinib 0.011 | [1] -0.05 | [2] 0.081 | [3] 0.004 | [4] -0.014 | [5] -0.041 | [6] -0.001 | [7] 0.009 | [8] 0.019 | IRAK-1-4 Inhibitor I 0.022

NEBL isoform 2 (UniProt O76041)
inactive: erlotinib 0 | [1] 0.081 | [2] 0.045 | [3] 0.012 | [4] 0.016 | [5] 0.015 | [6] 0.003 | [7] -0.007 | [8] -0.006 | IRAK-1-4 Inhibitor I -0.005

MRPL51 (UniProt Q4U2R6)
inactive: erlotinib -0.067 | [1] -0.05 | [2] -0.027 | [3] 0.08 | [4] -0.036 | [5] -0.039 | [6] 0.036 | [7] -0.006 | [8] -0.09 | IRAK-1-4 Inhibitor I 0.001
